Screens deposited in PubChem by National Center for Advancing Translational Sciences (NCATS).
Shown are actives, neighbours in structure and some others; about 1.7% of the full set was active somewhere.
GLP1R ag – qHTS of GLP-1 Receptor Agonists; HEK293 GLP-1R CRE-luciferase, luminescence, 4-6 h; cells express a hypersensitive GLP-1R form; Glucagon-like peptide 1 receptor (Homo sapiens), P43220; 0.007% of 380,000 active; AID 624172, 2012; Potency, µM (top dose mostly 45.6 µM), usual class: activators
LDHA block – qHTS assay for inhibitors of human lactate dehydrogenase; L-lactate dehydrogenase A chain (Homo sapiens), P00338; purified LDHA, NADH/diaphorase-resazurin fluorescence; stronger effect = lower value; activity change, % (values are at about 110 or 230 µM); 0.15% of 480,000 active; in the data active means activity change below about -30%; inconclusive means mostly about -25% to -30%
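Resorufin fluorescence (ex540/em590), read at 0 and 20 min after diaphorase/resazurin addition, reports the NADH left after a 5 min room-temperature reaction of 2 nM human LDH5 with 0.06 mM NADH and 0.2 mM pyruvate.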
GLP1R cytotox – qHTS of GLP-1 Receptor Inverse Agonists: Cytotox Screen; HEK293 cAMP-luciferase reporter cells, luminescence, 24 h; Potency, µM (series often up to 38.3 µM), most hits filed as inhibitors; 0.13% of 410,000 active; AID 624418, 2012;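 further: loss of luciferase light is scored as toxicity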
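Quantitative HTS format, 1536 wells, 200 cells/uL seeded. Compounds: 23 nL, 24 h, 37 °C. Detection: luciferase reagent, luminescence at 12 min RT; decreased signal taken as cytotoxic.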
GLP1R inv ag – qHTS of GLP-1 Receptor Inverse Agonists (Inhibition Mode); Glucagon-like peptide 1 receptor (Homo sapiens), P43220; HEK293 GLP-1R CRE-luciferase, luminescence, 24 h; GLP-1R form is constitutively active; Potency, µM (top dose mostly 38.3 µM), most hits filed as inhibitors; 1.6% of 410,000 active; AID 624417, 2012; further: nearly all actives have a fitted effect of over 55% in size
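GLP-1R inverse agonism mode: basal reporter luminescence in engineered HEK293 cells measured after one day of compound exposure at 37 deg C, with a 12 min room-temperature detection step.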
mIDH1 inhibitor – qHTS for Inhibitors of mutant isocitrate dehydrogenase 1 (IDH1): qHTS | 0.093% of 390,000 active | IDH1-R132H enzyme, NADPH consumption, diaphorase/resazurin fluorescence | AID 602179, 2012 | Potency, µM (doses to about 76.6 µM), usual class: inhibitors; further: nearly all actives have a fitted effect of over 65% in size
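IDH1-R132H (0.5 ug/mL) preincubated 30 min with compound, then NADPH (0.016 mM) and alpha-KG (2 mM) added; 80 min at RT, pH 7.5. Remaining NADPH coupled via diaphorase/resazurin to fluorescence (540/590 nm); concentration-response curves normalized to no-enzyme control.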
PTHR1 agonist – qHTS for PTHR1 Agonists: Primary Screen | HEK293 GP2 PTHR1 cells, GloSensor cAMP luminescence, 1 h | AID 743266, 2014 | Potency, µM (top dose mostly 115 µM), usual class: activators | 0.075% of 410,000 active; further: nearly all actives have a fitted effect of over 55% in size
Target sequence (Q03431 whole entry, looked up): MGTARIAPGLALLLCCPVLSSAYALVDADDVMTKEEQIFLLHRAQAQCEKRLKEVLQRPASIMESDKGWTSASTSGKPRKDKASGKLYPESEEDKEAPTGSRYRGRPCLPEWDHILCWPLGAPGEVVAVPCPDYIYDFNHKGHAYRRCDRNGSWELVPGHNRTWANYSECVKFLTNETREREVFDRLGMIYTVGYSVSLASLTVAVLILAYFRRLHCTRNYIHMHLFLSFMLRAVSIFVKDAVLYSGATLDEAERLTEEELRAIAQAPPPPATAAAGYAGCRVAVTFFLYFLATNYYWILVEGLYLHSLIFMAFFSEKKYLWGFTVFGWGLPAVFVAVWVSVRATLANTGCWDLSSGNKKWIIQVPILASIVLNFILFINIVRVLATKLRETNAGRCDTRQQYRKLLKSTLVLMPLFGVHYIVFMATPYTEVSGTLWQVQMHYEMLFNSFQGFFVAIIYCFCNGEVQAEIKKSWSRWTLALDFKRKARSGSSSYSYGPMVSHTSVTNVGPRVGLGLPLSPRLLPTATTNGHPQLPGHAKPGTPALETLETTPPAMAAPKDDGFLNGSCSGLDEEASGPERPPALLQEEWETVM
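HEK-293-derived GP2 cells expressing PTHR1 and a GloSensor cAMP reporter, 3,000/well, plated overnight, given luciferin plus IBMX (each 0.5 mM as added) for 1 h at 37 °C, then compound for 1 h at 37 °C. Luminescence was read after 15 min at room temperature.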
Large screens that a line does not name were inactive. Unless noted, the call rests on the fitted dose curve; in most records, active means well fitted curve in the direction sought with a large enough effect; inconclusive means small, poorly fitted or top-dose-only effect, or another doubt; inactive means no such curve, though single readings can be large; an effect the other way counts as inactive or inconclusive.

Cc1onc(-c2c(Cl)cccc2Cl)c1C(=O)N1CCN(c2ccc(F)cc2)CC1	GLP1R inv ag 13µM
O=S(=O)(NCC(c1ccco1)N1CCCCC1)c1cccc(C(F)(F)F)c1 (stereo unspecified)	GLP1R inv ag 11µM
O=C(CNC(=O)C1COc2ccccc2O1)N/N=C\c1ccc(Br)cc1 (stereo unspecified)	GLP1R inv ag 10µM
Cc1cccc(C(=O)Nc2cc(-c3ccccc3F)nn2-c2ccccc2)c1	GLP1R inv ag 10µM (no result: GLP1R ag)
OC(CNCc1ccc(-c2ccccc2)cc1)c1ccccc1 (stereo unspecified)	GLP1R ag inconclusive, GLP1R cytotox inconclusive, GLP1R inv ag 10µM
CCCCn1c(N)c(N(CC(C)C)C(=O)c2cc(-c3ccccc3)nc3ccccc23)c(=O)[nH]c1=O	none (no result: GLP1R ag, GLP1R cytotox, GLP1R inv ag, mIDH1 inhibitor, PTHR1 agonist)
CCCC1CC(C)(c2csc(Nc3ccc(OCC)cc3)n2)OC1=O (stereo unspecified)	GLP1R inv ag 11µM
CCCCNC(=O)CSc1nc2ccccc2nc1Cc1ccc(C)cc1	none
Cc1ccc2c(=O)cc(C(=O)Nc3cccnc3)oc2c1C	none (no result: GLP1R ag, GLP1R cytotox, GLP1R inv ag, mIDH1 inhibitor, PTHR1 agonist)
CCOC(=O)C1(Cc2ccccc2C)CCCN(C(=O)c2sccc2C)C1 (stereo unspecified)	GLP1R inv ag 10µM
Cn1c(=O)c2c(ncn2CC(=O)NC2CCCCC2)n(C)c1=O	PTHR1 agonist inconclusive
Fc1ccc(C(c2nnnn2Cc2cccs2)N2CCN(c3ccccc3)CC2)cc1 (stereo unspecified)	GLP1R inv ag 7.9µM
CCOc1ccc(C(=O)O/N=C(\N)c2ccccn2)cc1	GLP1R cytotox inconclusive, GLP1R inv ag 2.5µM
O=C(OCC12CC3CC(CC(C3)C1)C2)c1ccc([N+](=O)[O-])cc1	none (no result: GLP1R ag, GLP1R cytotox, GLP1R inv ag, mIDH1 inhibitor, PTHR1 agonist)
CCn1c(SCC(=O)Nc2nncs2)nnc1C1CCCC1	none (no result: GLP1R ag, GLP1R cytotox, GLP1R inv ag, mIDH1 inhibitor, PTHR1 agonist)
CC1CCc2c(nc3sc4c(c3c2N)CCCC4)C1 (stereo unspecified)	GLP1R cytotox inconclusive, GLP1R inv ag 5.6µM
Cc1cc(Br)c2c(c1)C(O)(N1CCCCC1C)C(=O)N2 (stereo unspecified)	GLP1R inv ag 11µM
CC(C)N1CCC(NC(=S)NCc2ccc(F)cc2)CC1	none (no result: GLP1R ag, GLP1R cytotox, GLP1R inv ag, mIDH1 inhibitor, PTHR1 agonist)
CCc1c(C(=O)c2ccc[nH]2)oc2ccc(Cl)cc12	none (no result: GLP1R ag, GLP1R cytotox, GLP1R inv ag, mIDH1 inhibitor, PTHR1 agonist)
Cc1cc(/C=N/NC(N)=S)c(C)n1-c1ccc(Cl)c(Cl)c1	GLP1R cytotox 3.2µM, GLP1R inv ag inconclusive
Cc1[nH]nc(-c2cccnc2)c1N=NN(C)C	GLP1R cytotox 10µM, GLP1R inv ag inconclusive
COc1ccc(-n2c3c(cc(C#N)c2=O)C(=O)CC(C)(C)C3)cc1Cl	none (no result: GLP1R ag, GLP1R cytotox, GLP1R inv ag, mIDH1 inhibitor, PTHR1 agonist)
COc1ccc(CNC(=O)[C@H](CCSC)NC(=O)N2CCn3c2nc2ccccc23)cc1	GLP1R inv ag 5µM
CCCCCOC(=O)C1=C(C)Nc2nnnn2C1c1ccccc1Cl (stereo unspecified)	GLP1R inv ag 10µM
COc1cccc(/C=C(\C#N)c2nc3ccccc3[nH]2)c1	none (no result: GLP1R ag, GLP1R cytotox, GLP1R inv ag, mIDH1 inhibitor, PTHR1 agonist)
COc1ccc(CCNC(=O)CCc2c(C)nc3c(c(C)nn3-c3ccc(C)c(C)c3)c2C)cc1OC	none
COc1ccc(CNc2nc(-c3ccc(OC)cc3)cc(C(F)(F)F)n2)cc1	GLP1R inv ag 6.3µM
COC(=O)c1ccc(N2C(=O)Cc3cc(OC)c(OC)cc3C2c2ccc(OC)cc2)cc1 (stereo unspecified)	none (no result: GLP1R ag, GLP1R cytotox, GLP1R inv ag, mIDH1 inhibitor, PTHR1 agonist)
N/C(=N\OC(=O)c1ccccc1)c1ccccn1	GLP1R inv ag inconclusive
NC(=O)C1CCN(C(=O)c2cc(-c3ccccc3)nc3ccccc23)CC1	none (no result: GLP1R ag, GLP1R cytotox, GLP1R inv ag, mIDH1 inhibitor, PTHR1 agonist)
COc1cccc(OC)c1C(=O)Nc1ccc2oc(-c3cccnc3)nc2c1	none (no result: GLP1R ag, GLP1R cytotox, GLP1R inv ag, mIDH1 inhibitor, PTHR1 agonist)
N#Cc1ccc(N2CCC(C(=O)Nc3ncc(Cc4ccccc4)s3)CC2)nc1	none (no result: GLP1R ag, GLP1R cytotox, GLP1R inv ag, mIDH1 inhibitor, PTHR1 agonist)
